Measured values published in PubChem BioAssay AID588405 (Sanford-Burnham Center for Chemical Genomics, 2011).
Values joined by “and” are separate entries in the source; they are usually repeats but may differ in a detail not shown here. Equal entries are not always repeated. Out of some 360,000 compounds screened, about 6,200 (1.7%) were called active. Only a selection was taken, and actives are over-represented in it overall. A number with no mark means an inactive call.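 How the source made its calls: active means inhibition of at least 50% at 20 µM; inactive means the rest.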

Assay: inhibition of PEG-3 promoter activity – cell-based, HeLa, luciferase luminescence, primary screen (AID 588405)
Conditions: HeLa PEG-Prom luciferase reporter, overnight, at 20 µM, hits give high values

For `COC1C(O)C(C)OC(OC2CCC3(C=O)C(CCC4C3CCC3(C)C(C5=CC(=O)OC5)CCC43O)C2)C1O` (stereo not given), which inhibition is on record?
The inhibition was 105% (active).

For `COc1cc(-n2c(=S)[nH]c3ccc(C)cc3c2=O)c(Cl)cc1Cl`, which inhibition is on record?
Its inhibition is 30.3%.

Which inhibition does the source give for `COc1ccc(C(=O)CC2C(=O)N(C)C(=O)N(C)C2=O)cc1` here?
The inhibition was 13.1%.

For `CN1CCN(Cc2ccccc2C(F)(F)F)CC1`, which inhibition is on record?
Its inhibition is -6.7%.

For `Cc1ccc(C)c(NC2=NCCCS2)c1`, which inhibition is on record?
The inhibition was 4.99%.

With `COc1ccc(-n2nnnc2C(c2cccc3ccccc23)N2CCC(n3c(=O)[nH]c4ccccc43)CC2)cc1` (stereo not given) as the compound, how does the inhibition read?
Its inhibition is 50.2% (active).

Which inhibition does the source give for `CNCC(O)c1cc(F)c(OCc2ccccc2)c(OCc2ccccc2)c1F` (stereo not given) here?
Its inhibition is 100% (active).

Which inhibition does the source give for `Cc1ccc(Cn2nnnc2CN2CCC(n3nnc4ccccc43)CC2)cc1` here?
The inhibition was 16.7%.

Which inhibition does the source give for `CC1=C(C(=O)Nc2ccccc2)S(=O)(=O)CCO1` here?
Its inhibition is 9.24%.

Which inhibition does the source give for `Cc1cc(OCc2cc(C(=O)O)oc2C)c2c3c(c(=O)oc2c1)CCCC3` here?
The inhibition was 0.36%.

With `Nc1ccc([N+](=O)[O-])cc1` as the compound, how does the inhibition read?
The inhibition was -3.82%.

For `C[C@]12CCC3C(CC[C@H]4[C@H](O)[C@H](O)CC[C@]34C)C1CC[C@@H]2O` (stereo not given in full), which inhibition is on record?
Its inhibition is 0.2%.

With `O=C1NC(=O)N(CCc2ccc(F)cc2)C(=O)/C1=C/C=C/c1ccccc1` as the compound, how does the inhibition read?
Its inhibition is 90.6% (active).

Which inhibition does the source give for `COc1ccc(NC(=O)N2Cc3ccccc3-n3nncc3C2)cc1` here?
The inhibition was 7.2%.

For `CCN1C(=O)NC(=O)C2(CCCC2)C1=O`, which inhibition is on record?
Its inhibition is -7.97%.

Which inhibition does the source give for `CC(=O)c1ccc(OC(NC(=O)Cc2ccccc2)C(Cl)(Cl)Cl)cc1` (stereo not given) here?
Its inhibition is -5.19%.

For `C[C@]12CC[C@H](O)C[C@H]1CC[C@@H]1C2CC[C@]2(C)[C@@H](C3=CC(=O)OC3)[C@@H](O)C[C@]12O` (stereo not given in full), which inhibition is on record?
The inhibition was 112% (active).

With `CCN1c2nc3c(C)cccn3c(=O)c2CC2(C(=O)N(C)C(=O)N(C)C2=O)C1C` (stereo not given) as the compound, how does the inhibition read?
Its inhibition is 4.11%.

For `CN1CCC(N(C)Cc2cccnc2)CC1`, which inhibition is on record?
The inhibition was -0.72%.

Which inhibition does the source give for `O=C(CSC1c2ccccc2-c2ccccc21)N/N=C/c1ccccc1` here?
Its inhibition is 28.7%.

With `OC1/C(=C/c2ccc(C(F)(F)F)cc2)N2CCC1CC2` (stereo not given) as the compound, how does the inhibition read?
Its inhibition is -51.4%.

For `CCc1cccc2c(C#N)cn(CC(=O)N3CCOCC3)c12`, which inhibition is on record?
The inhibition was 16.4%.

For `COc1cccc(C(c2nnnn2-c2ccc3c(c2)OCCO3)N2CCC3(CC2)C(=O)NCN3c2ccccc2)c1OC` (stereo not given), which inhibition is on record?
The inhibition was 45.9%.

Which inhibition does the source give for `O=C(O)CCn1cc(C=C2C(=O)NC(=S)NC2=O)c(-c2cccc(Br)c2)n1` here?
Its inhibition is -1.73%.

Which inhibition does the source give for `COc1ccccc1NC(=O)N1C[C@@H]2C[C@@H](C1)c1cccc(=O)n1C2` here?
The inhibition was -1.31%.

For `CCOc1ccc(-c2cc(C)[n+](CCN(CC)CC)c(-c3ccc(OCC)cc3)c2)cc1`, which inhibition is on record?
The inhibition was 53.3% (active).

With `O=C1C2(Cl)C3(Cl)C4(Cl)C(Cl)(Cl)C5(Cl)C3(Cl)C1(Cl)C5(Cl)C24Cl` (stereo not given) as the compound, how does the inhibition read?
Its inhibition is 86.1% (active).

Which inhibition does the source give for `CCN1CCN(c2ccc([N+](=O)[O-])cc2C#N)CC1` here?
Its inhibition is 13.3%.

With `O=C1NCN(c2ccccc2)C12CCN(C(c1cccs1)c1nnnn1C1CCCCC1)CC2` (stereo not given) as the compound, how does the inhibition read?
The inhibition was 22%.

Which inhibition does the source give for `CCCCCn1c(=O)c(C(=O)NCc2ccccn2)c(O)c2ccccc21` here?
Its inhibition is 15.5%.

With `CSCCC(c1nnnn1C(C)(C)C)N1CCC(n2c(=O)[nH]c3ccccc32)CC1` (stereo not given) as the compound, how does the inhibition read?
The inhibition was 17.6%.

Which inhibition does the source give for `CC(=O)Nc1ccccc1C(=O)OCC(=O)c1cccc2ccccc12` here?
The inhibition was -26.1%.

Which inhibition does the source give for `CCOc1ccc(CN(CCCl)CCCl)cc1C(=O)OC` here?
Its inhibition is 21.9%.

Which inhibition does the source give for `Cc1cc2ccccn2c1C(C[N+](=O)[O-])c1c(F)cccc1Cl` (stereo not given) here?
Its inhibition is 38.7%.

With `O=C1NC(=O)N(c2ccc(F)cc2)C(=O)/C1=C/c1ccc2c(c1)CCCN2Cc1ccccc1` as the compound, how does the inhibition read?
The inhibition was 12.7%.

For `Fc1ccc(C2N3CCCN23)cc1` (stereo not given), which inhibition is on record?
The inhibition was 2.08%.

For `O=C(C1CC(=O)N(C2CCCC2)C1)N1CCC2(CC1)OCCO2` (stereo not given), which inhibition is on record?
Its inhibition is -6.37%.

For `O=[N+]([O-])c1ccc(C2C3C(c4ccccc4)=NC4(CCCCC4)N32)cc1` (stereo not given), which inhibition is on record?
Its inhibition is 23.4%.

Which inhibition does the source give for `COC(=O)C1=C(c2ccc3ccccc3c2)C[C@@H]2CC[C@H]1N2C(=O)NCCO` here?
Its inhibition is -5.4%.

Which inhibition does the source give for `CC(C)CN1Cc2cc(N3CCCCC3)ccc2-n2nncc2C1` here?
Its inhibition is -1.02%.

With `CC(=O)OC1C2(CC3N4C(=O)C5(CO)SSC4(CC31O)C(=O)N5C)OC(C)C(C)(C)C2=O` (stereo not given) as the compound, how does the inhibition read?
Its inhibition is 99.3% (active).

Which inhibition does the source give for `COC(=O)[C@@H]1C(OC(=O)c2ccccc2)CC2CCC1N2C` (stereo not given in full) here?
Its inhibition is -10.5%.

For `COc1cc(OC)cc(C2(C#N)CCN(C)CC2)c1`, which inhibition is on record?
Its inhibition is 16.1%.

For `COC(=O)C1=C(c2ccc(Cl)c(C(F)(F)F)c2)C[C@@H]2CC[C@H]1N2C(=O)NC1CC1`, which inhibition is on record?
Its inhibition is -0.39%.

Which inhibition does the source give for `CC(C)n1c(=O)c(C=Nc2ccc(Br)cc2)c(O)n(Cc2ccco2)c1=O` here?
The inhibition was 8.27%.

Which inhibition does the source give for `CN(C)C(=O)Oc1cc(OC(=O)N(C)C)cc(C(O)CNC(C)(C)C)c1` (stereo not given) here?
The inhibition was 4.25% and -0.27%.

Which inhibition does the source give for `COP(=O)(OC)C(NC(=O)c1ccc(C)cc1)C(Cl)(Cl)Cl` (stereo not given) here?
Its inhibition is -13.6%.

For `CC1(C)Cc2c(C#N)c(N3CCNCC3)nc(-c3ccco3)c2CS1`, which inhibition is on record?
Its inhibition is 78.3% (active).

Which inhibition does the source give for `c1cc2c(cc1C1OCC3C(c4ccc5c(c4)OCO5)OCC13)OCO2` (stereo not given) here?
The inhibition was -66.8%.

For `CC(=CCOc1ccc2ccc(=O)oc2c1)C1=CC(=O)C(C)(C)O1`, which inhibition is on record?
The inhibition was 62.4% (active).

For `CCCOC(=O)C1C2c3ccccc3C(c3ccccc32)C1C(=O)O` (stereo not given), which inhibition is on record?
The inhibition was 12.7%.

For `CC(C)N(CC#CCC1(O)c2ccccc2-c2ccccc21)C(C)C`, which inhibition is on record?
Its inhibition is -15.7%.

With `COC(=O)C1=C(c2ccc(F)cc2OCc2ccccc2)C[C@@H]2CC[C@H]1N2C(=O)NCc1ccc(C(C)(C)C)cc1` as the compound, how does the inhibition read?
The inhibition was 14.9%.

Which inhibition does the source give for `CCN1CCN(Cc2cc(OC)c3c(c2)OCO3)CC1` here?
Its inhibition is 14.7%.

With `CN(C)CC1Oc2ccccc2OC1(O)c1ccccc1` (stereo not given) as the compound, how does the inhibition read?
The inhibition was 103% (active).

Which inhibition does the source give for `CCN(CC)C(=O)c1ccc(NC(=O)c2cc(-n3cnnc3)ccc2Cl)cc1` here?
Its inhibition is 5.1%.

With `O=P(OC1=CCCCC1)(c1ccccc1)c1ccccc1` as the compound, how does the inhibition read?
Its inhibition is 8.64%.

Which inhibition does the source give for `CC1CC=CCC12C(=O)NC(=S)NC2=O` (stereo not given) here?
Its inhibition is 4.94%.

For `N#CC1=C(N)Oc2c(c(=O)oc3ccccc23)C1c1ccccc1OC(=O)c1cccs1` (stereo not given), which inhibition is on record?
The inhibition was 19.6%.

For `COc1ccccc1N=C1SCCCN1C`, which inhibition is on record?
Its inhibition is 4.44%.

Which inhibition does the source give for `COc1ccc(N=Cc2c(O)n(C)c(=O)[nH]c2=O)cc1` here?
The inhibition was -20.6%.

With `Cc1cc(-c2ccc(N)c(C)c2)ccc1N` as the compound, how does the inhibition read?
Its inhibition is -45.4%.

With `C=CCn1c(O)c(/C=N/N2CCOCC2)c(=O)[nH]c1=S` as the compound, how does the inhibition read?
The inhibition was -0.23%.

With `CC(CC(C#N)(c1ccccc1)c1ccccc1)N1CCCCC1` (stereo not given) as the compound, how does the inhibition read?
Its inhibition is -0.65%.

For `CN(C)c1nc(N(C)C)nc(N(C#N)CCCl)n1`, which inhibition is on record?
The inhibition was -5.34%.

Which inhibition does the source give for `O=c1[nH]c2ccccc2n1C1CCN(C(c2ccnc3ccccc23)c2nnnn2Cc2ccccc2)CC1` (stereo not given) here?
Its inhibition is 60.1% (active).

With `CC1C2Cn3c(nc4ccccc43)C1N(C)O2` (stereo not given) as the compound, how does the inhibition read?
Its inhibition is -2.57%.

For `CC1=C2C(=O)C3C(CC=C4CC(OC5OC(O)C(O)C(O)C5CO)CCC43C)C2CCC12OC1CC(C)CNC1C2C` (stereo not given), which inhibition is on record?
Its inhibition is -7.24%.

Which inhibition does the source give for `CCOC(=O)c1c(C)c(C(=O)N2CCC3(CC2)OCCO3)c(C)n1CC` here?
Its inhibition is 13.1%.

For `CCCCCCCCCCCCn1ccc(=N)cc1`, which inhibition is on record?
Its inhibition is 72.5% (active).

For `O=c1[nH]c2ccccc2n1C1CCN(C(c2ccccc2)c2nnnn2Cc2ccccc2)CC1` (stereo not given), which inhibition is on record?
The inhibition was 71% (active).

For `CCC(C)(O)C(=O)OC1C(=O)OC2CC3C(C)=CC(=O)C(O)C3(C)C3C4(O)OCC23C1C(C)C4O` (stereo not given), which inhibition is on record?
Its inhibition is 100% (active).

With `C[C@H]1CN([C@@H](C)CO)C(=O)CCCn2nncc2CO[C@H]1CN(C)C(=O)Oc1cccc2ccccc12` as the compound, how does the inhibition read?
The inhibition was 9.28%.

For `CC1([N+](=O)[O-])COP(=O)(Nc2ccc(F)cc2)OC1` (stereo not given), which inhibition is on record?
Its inhibition is 3.6%.

With `O=C(OCCN1CCOCC1)C1(c2ccccc2)CCCC1` as the compound, how does the inhibition read?
The inhibition was 6.31%.

With `O=C(NC(=S)N1C[C@H]2C[C@H](C1)c1cccc(=O)n1C2)c1ccc(F)cc1` as the compound, how does the inhibition read?
The inhibition was 10.8%.

For `CC12CCC(O)CC1CCC1C2CCC2(C)C(C(=O)CC(O)C(F)(F)F)CCC12` (stereo not given), which inhibition is on record?
Its inhibition is -18.9%.

For `CC1C(=O)OC2CCN3CC=C(COC(=O)C(C)(O)C1(C)O)C23` (stereo not given), which inhibition is on record?
The inhibition was -0.84%.

Which inhibition does the source give for `CC(Cc1ccccc1)NCCC(c1ccccc1)c1ccccc1` (stereo not given) here?
Its inhibition is 69.5% (active).

For `c1ccc(N2Cc3ccccc3-n3nncc3C2)nc1`, which inhibition is on record?
Its inhibition is -7.56%.
